Results on 2 compounds are retold here after PubChem BioAssay (EPA / NIEHS).

Common to all, as to details: mRNA level, 48 h; actives raise or lower the signal
Read-out in assay [1]: JUN Transcription Factor, JUN (gene 3725)
As to the kind of experiment: LTEA_HepaRG_JUN: Life Technologies and Expression Analysis (LTEA) Assay for JUN Transcription Factor using HepaRG (AID 2283513). The procedure, abridged:
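mRNA measured by TaqMan qRT-PCR after 48 h chemical exposure of HepaRG cultures; normalization to three housekeeping genes. Duplicate eight-point half-log curves from 100 uM in 0.5% DMSO; gain or loss fitted against DMSO baseline.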

Read-out in assay [2]: Lipase C (LIPC), LIPC (gene 3990)
In words: LTEA_HepaRG_LIPC: Life Technologies and Expression Analysis (LTEA) Assay for Lipase C (LIPC) using HepaRG (AID 2283514). Put shortly: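 In this multiplexed gene-expression screen, human HepaRG cultures received test chemicals for 48 h across eight concentrations with 100 uM highest, in duplicate. Values reflect LIPC mRNA induction or suppression versus DMSO vehicle, from normalized qRT-PCR.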

Read-out in assay [3]: Lipoprotein lipase (LPL), LPL (gene 4023)
In words: LTEA_HepaRG_LPL: Life Technologies and Expression Analysis (LTEA) Assay for Lipoprotein lipase (LPL) using HepaRG (AID 2283515). Put shortly: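 Concentration-response testing used half-log steps from 100 uM in 0.5% DMSO on human HepaRG cells, 48 h, duplicate wells. Phenobarbital 1 mM served as induction control; LPL mRNA was normalized to ACTB, GAPDH, POLR2A.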

Read-out in assay [4]: MicroRNA 122 (MIR122), gene 406906
As to the kind of experiment: LTEA_HepaRG_MIR122: Life Technologies and Expression Analysis (LTEA) Assay for MicroRNA 122 (MIR122) using HepaRG (AID 2283516). Also: the transcript read is the microRNA miR-122. Put shortly:
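Expression measured by microfluidic qRT-PCR with three housekeeping genes for normalisation, after 48 h treatment of HepaRG cultures. Eight concentrations (top 100 uM, half-log steps, 0.5% DMSO vehicle) in duplicate; gain or loss fitted relative to vehicle.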

Read-out in assay [5]: matrix metalloproteinase-10 (MMP10), MMP10 (gene 4319)
In words: LTEA_HepaRG_MMP10: Life Technologies and Expression Analysis (LTEA) Assay for matrix metalloproteinase-10 (MMP10) using HepaRG (AID 2283517). The procedure, abridged: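 In differentiated HepaRG cultures kept in 0.5% DMSO, test chemicals act for 48 h over an eight-point range with a top dose of 100 uM. Expression is then quantified by TaqMan RT-PCR against ACTB, GAPDH and POLR2A.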

Read-out in the next assay: MYC, MYC (gene 4609)
In words: LTEA_HepaRG_MYC: Life Technologies and Expression Analysis (LTEA) Assay for MYC using HepaRG (AID 2283518). Put shortly: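 MYC transcript changes, up or down relative to 0.5% DMSO, from TaqMan qRT-PCR normalized to three housekeeping genes. Human HepaRG cultures received chemicals for 48 h at eight half-log concentrations up to 100 uM, in duplicate.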

Read-out in assay [6]: matrix metalloproteinase-3 (MMP3), MMP3 (gene 4314)
As to the kind of experiment: LTEA_HepaRG_MMP3: Life Technologies and Expression Analysis (LTEA) Assay for matrix metalloproteinase-3 (MMP3) using HepaRG (AID 2283519). The procedure, abridged:
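Human liver HepaRG cultures received chemicals (top concentration 100 uM, 0.5% DMSO) for 48 h in duplicate. MMP3 mRNA induction or loss was then assessed via TaqMan qRT-PCR with housekeeping-gene normalisation.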

Read-out in assay [7]: Paternally Expressed 10 (PEG10), PEG10 (gene 23089)
In words: LTEA_HepaRG_PEG10: Life Technologies and Expression Analysis (LTEA) Assay for Paternally Expressed 10 (PEG10) using HepaRG (AID 2283520).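 As to AC50: PEG10 transcript by qRT-PCR normalised to ACTB GAPDH and POLR2A.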 Put shortly:
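PEG10 transcript measured by Fluidigm qRT-PCR, normalized to three housekeeping genes, in HepaRG cells treated 48 h (highest 100 uM, half-log steps, 0.5% DMSO vehicle). Cells plated 48 h before switching to serum-free induction medium.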

Read-out in assay [8]: Nuclear factor NF-kappa-B p105 subunit (Homo sapiens) (UniProt P19838)
As to the kind of experiment: LTEA_HepaRG_NFKB1: Life Technologies and Expression Analysis (LTEA) Assay for Nuclear Factor Kappa B Subunit 1 (NFKB1) using HepaRG (AID 2283521).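 Also: TaqMan qRT-PCR transcript normalised to ACTB GAPDH and POLR2A housekeeping genes.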 The procedure, abridged: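 Differentiated human HepaRG cells in serum-free induction medium with 0.5% DMSO were exposed for 48 h to eight half-log concentrations, top 100 uM, in duplicate. NFKB1 mRNA measured by Fluidigm TaqMan qRT-PCR, normalised to ACTB, GAPDH and POLR2A; bidirectional fit versus DMSO.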

Read-out in assay [9]: Protein phosphatase 2A (PPP2R4), PTPA (gene 5524)
In words: LTEA_HepaRG_PPP2R4: Life Technologies and Expression Analysis (LTEA) Assay for Protein phosphatase 2A (PPP2R4) using HepaRG (AID 2283522). Put shortly: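 Expression was quantified by Fluidigm qRT-PCR normalised to three housekeeping genes after 48 h treatment. Human HepaRG cells received an 8-point series from 100 µM downward by half-logs, in duplicate with 0.5% DMSO vehicle and 1 mM phenobarbital as induction control.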

Read-out in assay [10]: Phosphatase and tensin (PTEN), PTEN (gene 5728)
As to the kind of experiment: LTEA_HepaRG_PTEN: Life Technologies and Expression Analysis (LTEA) Assay for Phosphatase and tensin (PTEN) using HepaRG (AID 2283523). The procedure, abridged:
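Expression of PTEN is quantified in the human liver line HepaRG following two days of dosing (top concentration 100 uM, half-log dilutions, 0.5% DMSO). Values derive from bidirectional curve fitting relative to DMSO controls.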

Read-out in assay [11]: solute carrier (SLC22A1), SLC22A1 (gene 6580)
In words: LTEA_HepaRG_SLC22A1: Life Technologies and Expression Analysis (LTEA) Assay for solute carrier (SLC22A1) using HepaRG (AID 2283524).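 As to AC50: TaqMan qRT-PCR normalized to ACTB GAPDH and POLR2A housekeeping genes.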 Put shortly:
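Transcript induction or suppression of SLC22A1 in human HepaRG cultures is scored after 48 h chemical treatment, with DMSO (0.5%) as baseline for bidirectional fitting. Concentrations span eight half-log points topping at 100 uM.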

Read-out in assay [12]: Pyruvate Dehydrogenase Kinase 4 (PDK4), PDK4 (gene 5166)
In words: LTEA_HepaRG_PDK4: Life Technologies and Expression Analysis (LTEA) Assay for Pyruvate Dehydrogenase Kinase 4 (PDK4) using HepaRG (AID 2283525). The procedure, abridged: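 Eight-point, half-log concentration series (max 100 uM, 0.5% DMSO) applied to differentiated HepaRG cells for 48 h in duplicate. Endpoint: PDK4 mRNA induction or repression by qRT-PCR against DMSO baseline.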

Read-out in assay [13]: NAD(P)H dehydrogenase [quinone] 1 (NQO1), NQO1 (gene 1728)
As to the kind of experiment: LTEA_HepaRG_NQO1: Life Technologies and Expression Analysis (LTEA) Assay for NAD(P)H dehydrogenase [quinone] 1 (NQO1) using HepaRG (AID 2283526). Put shortly: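 NQO1 transcript induction or loss measured by TaqMan qRT-PCR, referenced to three housekeeping genes and fitted bidirectionally against 0.5% DMSO. HepaRG cultures exposed 48 h, duplicate, eight-point half-log series, top 100 uM.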

Read-out in assay [14]: Nuclear factor erythroid 2-related factor 2 (Homo sapiens) (UniProt Q16236)
In words: LTEA_HepaRG_NFE2L2: Life Technologies and Expression Analysis (LTEA) Assay for Nuclear factor erythroid 2-related factor 2 (NFE2L2) Transcription Factor using HepaRG (AID 2283527).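 Also: TaqMan qRT-PCR transcript level normalised to ACTB GAPDH and POLR2A housekeeping genes.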 The procedure, abridged: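 Human liver HepaRG line treated in duplicate for 48 h with an eight-point series topping at 100 uM. Gene expression of NFE2L2 by qRT-PCR, bidirectionally fitted against the vehicle control.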

Read-out in assay [15]: succinate dehydrogenase complex iron sulfur subunit B (SDHB), SDHB (gene 6390)
In words: LTEA_HepaRG_SDHB: Life Technologies and Expression Analysis (LTEA) Assay for succinate dehydrogenase complex iron sulfur subunit B (SDHB) using HepaRG (AID 2283528). Put shortly:
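HepaRG cells (~100,000/well, plated 48 h) exposed in duplicate for 48 h in serum-free induction medium to 8-point half-log series from 100 uM in 0.5% DMSO; mRNA by qRT-PCR normalised to ACTB, GAPDH, POLR2A; bidirectional fit versus DMSO.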

Read-out in assay [16]: Signal transducer and activator of transcription 3 (Homo sapiens) (UniProt P40763)
As to the kind of experiment: LTEA_HepaRG_STAT3: Life Technologies and Expression Analysis (LTEA) Assay for Signal transducer and activator of transcription (STAT3) using HepaRG (AID 2283529). The procedure, abridged: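 In this transcriptional endpoint, HepaRG cultures receive test chemicals at up to 100 uM for 48 h, tested in duplicate. STAT3 mRNA is normalized to ACTB, GAPDH and POLR2A.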

Read-out in assay [17]: solute carrier (SLCO1B1), SLCO1B1 (gene 10599)
As to the kind of experiment: LTEA_HepaRG_SLCO1B1: Life Technologies and Expression Analysis (LTEA) Assay for solute carrier (SLCO1B1) using HepaRG (AID 2283530). Put shortly: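 SLCO1B1 transcript levels were quantified by TaqMan qRT-PCR using three housekeeping genes for normalization. This followed 48 h chemical exposure (100 uM top, half-log, 8 points, 0.5% DMSO) of HepaRG liver cells, with gain or loss fitted relative to DMSO.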

Read-out in assay [18]: sulfotransferase 2A1 (SULT2A1), SULT2A1 (gene 6822)
As to the kind of experiment: LTEA_HepaRG_SULT2A1: Life Technologies and Expression Analysis (LTEA) Assay for sulfotransferase 2A1 (SULT2A1) using HepaRG (AID 2283531). The procedure, abridged:
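Expression change of SULT2A1, by qRT-PCR with three housekeeping-gene normalization, was scored bidirectionally versus DMSO. Cells: differentiated HepaRG, dosed in duplicate for 48 h across 8 points, highest 100 µM, half-log dilution, 0.5% DMSO.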

Read-out in assay [19]: Transforming Growth Factor (TGFA), TGFA (gene 7039)
In words: LTEA_HepaRG_TGFA: Life Technologies and Expression Analysis (LTEA) Assay for Transforming Growth Factor (TGFA) using HepaRG (AID 2283532). The procedure, abridged: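 Gene expression of TGFA was quantified by qRT-PCR after human HepaRG cells were treated for 48 h with test chemicals (eight concentrations, highest 100 uM, 0.5% DMSO). Activity in either direction was fitted relative to DMSO.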

Activity calls are given as the source filed them. The calls were made as follows: active = hit-call score of the fitted dose curve at least 0.9, where 1 is the maximum; inactive = score below 0.9.

Sequence of Nuclear factor NF-kappa-B p105 subunit (Homo sapiens) (P19838 whole entry, looked up): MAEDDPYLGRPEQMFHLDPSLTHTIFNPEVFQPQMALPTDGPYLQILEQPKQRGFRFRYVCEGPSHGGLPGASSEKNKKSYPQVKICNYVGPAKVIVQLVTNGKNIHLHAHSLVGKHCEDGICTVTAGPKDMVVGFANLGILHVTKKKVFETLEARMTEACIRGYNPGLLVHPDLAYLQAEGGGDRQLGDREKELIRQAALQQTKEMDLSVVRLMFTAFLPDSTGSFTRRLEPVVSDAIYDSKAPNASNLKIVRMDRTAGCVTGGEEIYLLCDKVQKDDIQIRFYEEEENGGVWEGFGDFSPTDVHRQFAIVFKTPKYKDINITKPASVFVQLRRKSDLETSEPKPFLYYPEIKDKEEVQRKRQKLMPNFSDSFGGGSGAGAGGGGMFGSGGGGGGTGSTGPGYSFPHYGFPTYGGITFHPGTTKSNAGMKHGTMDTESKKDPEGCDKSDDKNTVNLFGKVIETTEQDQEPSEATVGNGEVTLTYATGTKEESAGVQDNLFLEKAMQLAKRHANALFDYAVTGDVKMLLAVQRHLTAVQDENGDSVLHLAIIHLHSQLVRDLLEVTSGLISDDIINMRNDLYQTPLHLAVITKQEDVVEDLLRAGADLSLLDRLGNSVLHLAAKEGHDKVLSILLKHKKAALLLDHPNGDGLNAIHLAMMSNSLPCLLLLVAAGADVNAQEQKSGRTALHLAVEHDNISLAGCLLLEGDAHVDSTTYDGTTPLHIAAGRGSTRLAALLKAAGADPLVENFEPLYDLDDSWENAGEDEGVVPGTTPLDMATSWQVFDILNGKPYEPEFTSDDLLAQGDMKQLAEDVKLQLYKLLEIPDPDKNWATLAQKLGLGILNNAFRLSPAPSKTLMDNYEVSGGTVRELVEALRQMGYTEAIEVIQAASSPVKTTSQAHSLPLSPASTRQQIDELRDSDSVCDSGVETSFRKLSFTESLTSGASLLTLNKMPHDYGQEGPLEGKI
Sequence of Nuclear factor erythroid 2-related factor 2 (Homo sapiens) (Q16236 whole entry, looked up): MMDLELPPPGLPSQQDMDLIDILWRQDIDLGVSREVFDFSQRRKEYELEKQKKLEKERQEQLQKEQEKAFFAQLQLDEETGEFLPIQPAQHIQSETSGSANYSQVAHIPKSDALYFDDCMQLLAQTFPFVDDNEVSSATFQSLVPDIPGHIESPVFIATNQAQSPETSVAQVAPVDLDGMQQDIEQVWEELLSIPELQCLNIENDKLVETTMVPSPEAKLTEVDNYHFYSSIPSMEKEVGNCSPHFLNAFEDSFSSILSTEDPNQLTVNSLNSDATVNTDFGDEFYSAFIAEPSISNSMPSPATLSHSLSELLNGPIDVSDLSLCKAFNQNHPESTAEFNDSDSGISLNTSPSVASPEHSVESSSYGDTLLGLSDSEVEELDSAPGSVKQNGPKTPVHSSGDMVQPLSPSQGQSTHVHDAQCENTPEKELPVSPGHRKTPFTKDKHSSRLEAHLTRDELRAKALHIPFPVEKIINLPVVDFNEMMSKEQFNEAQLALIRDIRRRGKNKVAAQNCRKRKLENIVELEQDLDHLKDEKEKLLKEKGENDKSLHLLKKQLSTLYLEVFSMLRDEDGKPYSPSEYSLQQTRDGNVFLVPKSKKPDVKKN
Sequence of Signal transducer and activator of transcription 3 (Homo sapiens) (P40763 whole entry, looked up): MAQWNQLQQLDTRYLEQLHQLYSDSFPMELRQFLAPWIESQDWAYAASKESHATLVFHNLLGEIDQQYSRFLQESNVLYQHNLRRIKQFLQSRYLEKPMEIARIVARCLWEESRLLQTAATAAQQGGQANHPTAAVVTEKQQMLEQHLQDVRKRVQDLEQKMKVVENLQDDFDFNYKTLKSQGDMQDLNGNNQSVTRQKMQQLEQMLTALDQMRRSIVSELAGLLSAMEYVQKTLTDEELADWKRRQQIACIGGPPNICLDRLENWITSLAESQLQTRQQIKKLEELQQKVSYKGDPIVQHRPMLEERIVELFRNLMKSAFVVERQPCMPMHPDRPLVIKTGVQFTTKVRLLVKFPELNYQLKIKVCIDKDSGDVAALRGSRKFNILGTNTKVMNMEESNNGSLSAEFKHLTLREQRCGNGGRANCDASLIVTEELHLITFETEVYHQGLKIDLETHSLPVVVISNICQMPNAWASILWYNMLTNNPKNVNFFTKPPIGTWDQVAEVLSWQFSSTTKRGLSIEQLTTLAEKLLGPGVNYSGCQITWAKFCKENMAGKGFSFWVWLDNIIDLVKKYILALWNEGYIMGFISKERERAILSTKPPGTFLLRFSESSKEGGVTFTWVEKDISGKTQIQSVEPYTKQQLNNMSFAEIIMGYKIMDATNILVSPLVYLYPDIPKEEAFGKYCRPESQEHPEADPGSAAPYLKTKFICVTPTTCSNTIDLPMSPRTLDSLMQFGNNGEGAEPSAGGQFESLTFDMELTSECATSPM

For the compound `O=C(NC(=O)c1c(F)cccc1F)Nc1ccc(OC(F)(F)C(F)OC(F)(F)F)c(Cl)c1` (stereo not given), the outcome in assay [1] is “inactive”; in [2], “inactive”; in assay [3], “inactive”; in assay [4] it was “inactive”; in assay [5], “inactive”; with MYC, MYC (gene 4609), “inactive”. Further, the call in [6], in [7], in assay [8], in assay [9], in assay [10] and in [11] was inactive. Besides, the outcome in assay [12], in assay [13], in assay [14], in [15], in [16] and in assay [17] was inactive. For the same compound, the result in [18] and in assay [19] was inactive.
On to `CCC(C)(NC(=O)c1cc(Cl)c(C)c(Cl)c1)C(=O)CCl` (stereo not given), for which the result in assay [1], in [6], in assay [8], in [9], in assay [12] and in assay [14] was inactive. For the same compound, the compound was called inactive in assay [15], in [16] and in assay [19]. In addition, the AC50 was 50.2 µM (active) in assay [2]; 90.1 µM (active) in [3]; 75.5 µM (active) in assay [4]; 50.2 µM (active) in [5]; 50.2 µM (active) in the assay with MYC, MYC (gene 4609); 59.2 µM (active) in assay [7]. Further, the concentration at half-maximal activity (AC50) in assay [10] is 90.8 µM (active); in assay [11], 82.9 µM (active); in assay [13], 79.8 µM (active); in assay [17], 75.8 µM (active); in [18], 79.5 µM (active).
